Measurements as given in PubChem BioAssay (EPA / NIEHS).
Values joined by “and” are separate entries in the source; they are usually repeats but may differ in a detail not shown here. Equal values may be shown once. Inconclusive results are not listed. Active and inactive are the calls of the source. How the source made its calls, unless noted: active means hit-call score of the fitted dose curve at least 0.9, where 1 is the maximum; inconclusive means response in the unintended direction; inactive means score below 0.9.

Columns and labels:
[1] = ATG_NRF2_ARE_CIS: Attagene CIS-FACTORIAL HepG2 Assay for human Nuclear Factor Erythroid 2 Related Factor 2 (NFR2) response to Antioxidant Response Elements (ARE) (AID 2282992; active means hit-call score of the fitted dose curve at least 0.9, where 1 is the maximum; inactive means score below 0.9;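 on AC50: reporter mRNA level measured by RT-PCR and capillary electrophoresis fluorescence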); conditions: HepG2 Attagene ARE/NRF2 reporter, transcription factor activity; actives raise or lower the signal
How it was run: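 Endogenous transcription factor activity in human liver HepG2 cells is tracked via a cis-element-driven reporter within a multiplexed set. mRNA induction is read by RT-PCR and capillary electrophoresis after 24 h, with DMSO as baseline.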

[2] = ATG_Oct_MLP_CIS: Attagene CIS-FACTORIAL HepG2 Assay for human Octamer-Binding Transcription Factor (Oct) (AID 2282993; active means hit-call score of the fitted dose curve at least 0.9, where 1 is the maximum; inactive means score below 0.9); conditions: HepG2 Attagene cis-factorial Oct reporter, mRNA; actives raise or lower the signal
How it was run: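 HepG2 cells transiently transfected with cis-promoter-driven multiplexed reporter transcription units, dosed for 24 h. Reporter mRNA quantified by RT-PCR, fluorescent labelling, HpaI digestion and capillary electrophoresis; bidirectional fits versus DMSO baseline.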

[3] = biological target: Cellular tumor antigen p53 (Homo sapiens) (UniProt P04637); assay: ATG_p53_CIS: Attagene CIS-FACTORIAL HepG2 Assay for human p53 Transcription Factor (AID 2282994; active means hit-call score of the fitted dose curve at least 0.9, where 1 is the maximum; inactive means score below 0.9); conditions: HepG2 p53 cis-element reporter, Attagene mRNA; actives raise or lower the signal
How it was run: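 Steps: transfect HepG2 with multiplexed cis reporter constructs; dose chemicals 24 h; extract RNA, reverse-transcribe, PCR-amplify reporter sequences; FAM-label, HpaI-digest, resolve fragments by CE. Activity fitted both directions relative to DMSO.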

[4] = biological target: Retinoic acid receptor alpha (Homo sapiens) (UniProt P10276); assay: ATG_RARa_TRANS: Attagene TRANS-FACTORIAL HepG2 Assay for human Retinoic Acid Receptor alpha (RARa) (AID 2283005)
How it was run: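 Reporter transcripts, measured by RT-PCR with fluorescent labeling and capillary electrophoresis after 24 h dosing, reflect activity of an exogenous human RARa–GAL4 fusion in transiently transfected HepG2. Fitted for increase relative to DMSO.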

[5] = biological target: Nuclear receptor subfamily 1 group I member 2 (Homo sapiens) (UniProt O75469); assay: ATG_PXR_TRANS: Attagene TRANS-FACTORIAL HepG2 Assay for human Pregnane X Receptor (PXR) (AID 2283008)
How it was run: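 HepG2 transfected (FuGene 6) with GAL4-UAS reporter units + PXR-Gal4 chimera; dosed 24 h. Total RNA → oligo(dT) RT → PCR → 6-FAM primer extension → HpaI cut → CE. Gain-of-signal vs DMSO.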

[6] = biological target: human Retinoic Acid Receptor gamma (RARg), RARG (gene 5916) (UniProt P13631); assay: ATG_RARg_TRANS: Attagene TRANS-FACTORIAL HepG2 Assay for human Retinoic Acid Receptor gamma (RARg) (AID 2283009)
How it was run: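 Readout: reporter transcript levels via RT-PCR, 6-FAM primer-extension labelling, HpaI digestion and capillary electrophoresis. Cells: HepG2 carrying transfected RARg-GAL4 chimera plus UAS reporter set. Dosing 24 h; DMSO negative control.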

[7] = biological target: human RAR-related Orphan Receptor beta (RORb), RORB (gene 6096) (UniProt Q92753); assay: ATG_RORb_TRANS: Attagene TRANS-FACTORIAL HepG2 Assay for human RAR-related Orphan Receptor beta (RORb) (AID 2283010)
How it was run: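 HepG2, transient MRTU transfection (GAL4-UAS reporters, exogenous NR-Gal4 chimeras); 24 h compound exposure; total RNA → RT-PCR → 6-FAM primer extension → HpaI digest → CE fluorescence. Positive direction vs DMSO baseline.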

[8] = biological target: human RAR-related Orphan Receptor gamma (RORg), RORC (gene 6097) (UniProt P51449); assay: ATG_RORg_TRANS: Attagene TRANS-FACTORIAL HepG2 Assay for human RAR-related Orphan Receptor gamma (RORg) (AID 2283011)
How it was run: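 Reporter transcripts from a transfected RORg-GAL4 chimera in HepG2 cells were quantified 24 h after dosing by RT-PCR, 6-FAM labelling, HpaI digestion and capillary electrophoresis; increases over DMSO baseline were fitted.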

[9] = BSK_3C_TissueFactor: BioMAP Diversity Plus: 3C Assay for Tissue Factor Biomarker Activity (AID 2282997; active means hit-call score of the fitted dose curve at least 0.9, where 1 is the maximum; inactive means score below 0.9); conditions: BioMAP 3C HUVEC, tissue factor biomarker readout; actives raise or lower the signal
How it was run: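 Tissue factor on primary human umbilical vein endothelium was read by ELISA 24 h after dosing, gain or loss relative to DMSO. Cytotoxicity ran alongside via SRB (0.1%, TCA-fixed, 560 nm).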

[10] = BSK_4H_Eotaxin3: BioMAP Diversity Plus: 4H Assay for Eotaxin 3 Biomarker Activity (AID 2283000; active means hit-call score of the fitted dose curve at least 0.9, where 1 is the maximum; inactive means score below 0.9;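 further: CCL26 protein level quantified by ELISA in parallel with SRB cytotoxicity check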); conditions: primary human endothelial cells (HUVEC); actives raise or lower the signal
How it was run: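 Human umbilical vein endothelial cells (BSK_4H system) dosed with test chemical; Eotaxin-3 (CCL26) measured by ELISA 24 h after dosing. Bidirectional curve fitting relative to DMSO negative control as baseline.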

[11] = biological target: human Peroxisome Proliferator-activated Receptor alpha (PPARa), PPARA (gene 5465) (UniProt Q07869); assay: ATG_PPARa_TRANS: Attagene TRANS-FACTORIAL HepG2 Assay for human Peroxisome Proliferator-activated Receptor alpha (PPARa) (AID 2283001);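 on AC50: potency for gain of reporter signal over DMSO so agonist or activator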
How it was run: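 Transfected HepG2 cells treated with test chemical for 24 h. RNA isolated, reverse-transcribed with oligo(dT), PCR-amplified, FAM-labelled and HpaI-digested. Fragments sized by capillary electrophoresis; gain-of-signal fit relative to DMSO.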

[12] = read-out: Intercellular Adhesion Molecule 1 (ICAM1), ICAM1 (gene 3383); assay: BSK_3C_ICAM1: BioMAP Diversity Plus: 3C Assay for Intercellular Adhesion Molecule 1 (ICAM1) Biomarker Activity (AID 2283003; active means hit-call score of the fitted dose curve at least 0.9, where 1 is the maximum; inactive means score below 0.9); conditions: primary human endothelial cells (HUVEC); actives raise or lower the signal
How it was run: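 ELISA read-out of ICAM-1; HUVEC (primary human), 3C system, 24 h post-dosing; bidirectional fit vs DMSO baseline.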

[13] = BSK_3C_Proliferation: Cell Proliferation Assessment in the BioMAP Diversity Plus: 3C Assay (AID 2283006; active means hit-call score of the fitted dose curve at least 0.9, where 1 is the maximum; inactive means score below 0.9;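 on AC50: potency may reflect either rise or fall in cell number versus DMSO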); conditions: primary human endothelial cells (HUVEC)
How it was run: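 HUVEC, sub-confluent; 48 h chemical exposure; 10% TCA fix, 0.1% SRB stain, A560 total protein. Gain or loss of signal fitted both directions vs DMSO control.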

[14] = biological target: Peroxisome proliferator-activated receptor gamma (Homo sapiens) (UniProt P37231); assay: ATG_PPARg_TRANS: Attagene TRANS-FACTORIAL HepG2 Assay for human Peroxisome Proliferator-activated Receptor-gamma (PPARg) (AID 2283007)
How it was run: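 Read-out: reporter mRNA induction, detected by fluorescence after RT-PCR and capillary electrophoresis. Transiently transfected human HepG2 liver cells carrying a chimeric NR-Gal4 construct were dosed for 24 h; activity was fitted upward relative to DMSO.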

[15] = biological target: Retinoic acid receptor RXR-alpha (Homo sapiens) (UniProt P19793); assay: ATG_RXRa_TRANS: Attagene TRANS-FACTORIAL HepG2 Assay for human Retinoid X Receptor alpha (RXRa) (AID 2283012)
How it was run: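 Read-out: fluorescent reporter-transcript fragments quantified by capillary electrophoresis after RT-PCR. Transiently transfected HepG2 cells carrying GAL4-UAS reporters and NR-GAL4 chimeras were exposed to chemical for 24 h; activity scored as increase over DMSO.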

[16] = BSK_3C_uPAR: BioMAP Diversity Plus: 3C Assay for Urokinase-type plasminogen activator receptor (uPAR) Biomarker Activity (AID 2282998; active means hit-call score of the fitted dose curve at least 0.9, where 1 is the maximum; inactive means score below 0.9); conditions: BioMAP 3C HUVEC, uPAR biomarker ELISA; actives raise or lower the signal
How it was run: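 Human umbilical vein endothelial primary cells were exposed to test chemical for 24 h. Cell-surface uPAR was then quantified by ELISA, and responses were fitted bidirectionally against DMSO as negative control and baseline.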

[17] = biological target: human Retinoic Acid Receptor beta (RARb), RARB (gene 5915) (UniProt P10826); assay: ATG_RARb_TRANS: Attagene TRANS-FACTORIAL HepG2 Assay for human Retinoic Acid Receptor beta (AID 2283004)
How it was run: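 Induction of reporter mRNA from a chimeric RARb-Gal4 construct was measured by RT-PCR, FAM labelling, HpaI digestion and capillary electrophoresis. Measurements followed 24 h compound treatment of transiently transfected human HepG2 liver cells, with DMSO as baseline.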

[18] = biological target: human Retinoid X Receptor beta (RXRb), RXRB (gene 6257) (UniProt P28702); assay: ATG_RXRb_TRANS: Attagene TRANS-FACTORIAL HepG2 Assay for human Retinoid X Receptor beta (RXRb) (AID 2283013)
How it was run: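 Read-out: reporter mRNA induction via RT-PCR plus capillary electrophoresis fluorescence, analysed as signal increase relative to DMSO. Cells were human HepG2, transiently transfected with GAL4-UAS reporter constructs and chimeric receptor-Gal4 fusions, dosed for 24 h.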

[19] = BSK_3C_VCAM1: BioMAP Diversity Plus: 3C Assay for Vascular cell adhesion molecule 1 (VCAM1) Biomarker Activity (AID 2282999; active means hit-call score of the fitted dose curve at least 0.9, where 1 is the maximum; inactive means score below 0.9); conditions: BioMAP 3C HUVEC, VCAM1 ELISA, cytokine-stimulated; actives raise or lower the signal
How it was run: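 Activity fitted in both directions relative to DMSO, with ELISA measurement of the surface marker on primary HUVEC (3C) at 24 h post-treatment; parallel SRB staining (0.1% SRB, TCA-fixed, 560 nm) flagged overt cytotoxicity.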

[20] = biological target: human Peroxisome Proliferator-activated Receptor delta (PPARd), PPARD (gene 5467) (UniProt Q03181); assay: ATG_PPARd_TRANS: Attagene TRANS-FACTORIAL HepG2 Assay for human Peroxisome Proliferator-activated Receptor delta (PPARd) (AID 2283002)
How it was run: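 Cell-based TRANS reporter: HepG2, transient MRTU transfection, 24 h exposure. Readout = reporter mRNA (RT-PCR/CE, 6-FAM). Gain-of-signal fit vs DMSO control.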

Measured: AC50

Sequence of Peroxisome proliferator-activated receptor gamma (Homo sapiens) (P37231 whole entry, looked up, the tested form may be a part): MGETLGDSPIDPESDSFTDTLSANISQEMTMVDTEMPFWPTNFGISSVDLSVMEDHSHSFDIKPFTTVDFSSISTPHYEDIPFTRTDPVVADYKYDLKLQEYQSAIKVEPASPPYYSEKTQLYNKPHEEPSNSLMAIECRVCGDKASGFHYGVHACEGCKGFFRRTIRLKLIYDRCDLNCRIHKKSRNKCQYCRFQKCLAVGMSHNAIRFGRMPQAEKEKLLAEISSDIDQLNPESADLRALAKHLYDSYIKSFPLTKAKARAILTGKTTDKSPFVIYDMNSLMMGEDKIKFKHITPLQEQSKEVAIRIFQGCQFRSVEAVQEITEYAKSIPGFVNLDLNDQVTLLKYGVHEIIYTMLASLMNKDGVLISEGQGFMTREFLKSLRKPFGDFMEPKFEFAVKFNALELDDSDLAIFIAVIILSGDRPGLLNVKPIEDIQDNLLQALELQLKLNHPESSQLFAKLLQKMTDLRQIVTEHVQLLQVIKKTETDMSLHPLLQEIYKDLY
Sequence of Cellular tumor antigen p53 (Homo sapiens) (P04637 whole entry, looked up, the tested form may be a part): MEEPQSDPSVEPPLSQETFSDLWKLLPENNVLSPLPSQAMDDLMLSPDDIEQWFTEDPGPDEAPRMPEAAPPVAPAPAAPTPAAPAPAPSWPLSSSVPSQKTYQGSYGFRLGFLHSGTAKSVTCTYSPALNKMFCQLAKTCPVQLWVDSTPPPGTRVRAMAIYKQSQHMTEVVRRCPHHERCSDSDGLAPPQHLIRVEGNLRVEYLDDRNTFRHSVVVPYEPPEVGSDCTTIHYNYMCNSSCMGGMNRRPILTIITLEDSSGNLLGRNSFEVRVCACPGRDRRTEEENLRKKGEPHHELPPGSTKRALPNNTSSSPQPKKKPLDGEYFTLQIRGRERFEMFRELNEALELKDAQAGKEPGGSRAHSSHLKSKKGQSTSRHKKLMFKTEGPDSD
Sequence of human Retinoic Acid Receptor beta (RARb), RARB (gene 5915) (P10826 whole entry, looked up, the tested form may be a part): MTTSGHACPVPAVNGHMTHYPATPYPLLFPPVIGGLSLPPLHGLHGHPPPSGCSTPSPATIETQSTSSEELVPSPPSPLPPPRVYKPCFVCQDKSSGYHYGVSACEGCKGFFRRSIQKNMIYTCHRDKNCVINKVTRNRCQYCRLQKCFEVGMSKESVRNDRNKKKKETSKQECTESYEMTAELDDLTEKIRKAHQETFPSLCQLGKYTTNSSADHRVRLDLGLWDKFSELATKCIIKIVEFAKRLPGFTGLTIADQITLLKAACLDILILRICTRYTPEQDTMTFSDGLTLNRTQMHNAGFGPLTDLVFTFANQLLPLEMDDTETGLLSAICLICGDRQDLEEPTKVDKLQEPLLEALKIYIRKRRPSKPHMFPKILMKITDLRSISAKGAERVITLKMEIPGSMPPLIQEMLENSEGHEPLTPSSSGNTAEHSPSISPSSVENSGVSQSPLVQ
Sequence of Nuclear receptor subfamily 1 group I member 2 (Homo sapiens) (O75469 whole entry, looked up, the tested form may be a part): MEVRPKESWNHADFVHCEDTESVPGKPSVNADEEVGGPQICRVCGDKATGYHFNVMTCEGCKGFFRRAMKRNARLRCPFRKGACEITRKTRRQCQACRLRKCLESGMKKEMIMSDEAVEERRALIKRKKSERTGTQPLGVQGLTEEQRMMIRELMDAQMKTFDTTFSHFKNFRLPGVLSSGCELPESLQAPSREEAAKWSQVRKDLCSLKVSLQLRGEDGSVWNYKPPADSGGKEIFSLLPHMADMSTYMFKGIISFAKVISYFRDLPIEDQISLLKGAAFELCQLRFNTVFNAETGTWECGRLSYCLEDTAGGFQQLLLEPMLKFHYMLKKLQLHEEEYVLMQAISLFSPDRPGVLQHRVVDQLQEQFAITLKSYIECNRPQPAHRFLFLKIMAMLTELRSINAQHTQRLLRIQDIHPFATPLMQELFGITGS
Sequence of Retinoic acid receptor alpha (Homo sapiens) (P10276 whole entry, looked up, the tested form may be a part): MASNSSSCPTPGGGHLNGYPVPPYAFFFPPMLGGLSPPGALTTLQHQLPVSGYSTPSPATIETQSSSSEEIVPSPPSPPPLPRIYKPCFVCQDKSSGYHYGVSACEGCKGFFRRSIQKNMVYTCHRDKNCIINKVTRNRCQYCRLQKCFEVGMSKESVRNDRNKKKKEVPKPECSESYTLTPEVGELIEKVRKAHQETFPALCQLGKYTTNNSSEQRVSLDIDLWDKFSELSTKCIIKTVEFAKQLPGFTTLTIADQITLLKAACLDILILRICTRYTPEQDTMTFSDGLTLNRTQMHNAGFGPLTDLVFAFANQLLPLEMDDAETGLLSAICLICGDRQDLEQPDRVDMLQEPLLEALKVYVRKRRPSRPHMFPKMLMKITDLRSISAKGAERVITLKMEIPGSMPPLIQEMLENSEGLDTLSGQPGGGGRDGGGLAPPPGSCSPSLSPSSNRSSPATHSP
Sequence of human Peroxisome Proliferator-activated Receptor alpha (PPARa), PPARA (gene 5465) (Q07869 whole entry, looked up, the tested form may be a part): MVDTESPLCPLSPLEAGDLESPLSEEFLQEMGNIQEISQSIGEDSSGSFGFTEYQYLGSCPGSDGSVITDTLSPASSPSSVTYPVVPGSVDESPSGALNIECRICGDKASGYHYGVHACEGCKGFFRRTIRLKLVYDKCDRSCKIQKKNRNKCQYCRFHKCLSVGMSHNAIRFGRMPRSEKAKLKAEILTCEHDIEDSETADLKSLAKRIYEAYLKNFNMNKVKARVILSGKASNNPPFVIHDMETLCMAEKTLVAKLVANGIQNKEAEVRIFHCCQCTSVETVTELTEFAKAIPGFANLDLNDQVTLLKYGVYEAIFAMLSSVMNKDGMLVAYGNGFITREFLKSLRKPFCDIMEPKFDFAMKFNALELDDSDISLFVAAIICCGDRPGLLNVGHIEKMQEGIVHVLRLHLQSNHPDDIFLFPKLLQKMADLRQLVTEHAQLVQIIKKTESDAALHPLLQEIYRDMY
Sequence of human RAR-related Orphan Receptor gamma (RORg), RORC (gene 6097) (P51449 whole entry, looked up, the tested form may be a part): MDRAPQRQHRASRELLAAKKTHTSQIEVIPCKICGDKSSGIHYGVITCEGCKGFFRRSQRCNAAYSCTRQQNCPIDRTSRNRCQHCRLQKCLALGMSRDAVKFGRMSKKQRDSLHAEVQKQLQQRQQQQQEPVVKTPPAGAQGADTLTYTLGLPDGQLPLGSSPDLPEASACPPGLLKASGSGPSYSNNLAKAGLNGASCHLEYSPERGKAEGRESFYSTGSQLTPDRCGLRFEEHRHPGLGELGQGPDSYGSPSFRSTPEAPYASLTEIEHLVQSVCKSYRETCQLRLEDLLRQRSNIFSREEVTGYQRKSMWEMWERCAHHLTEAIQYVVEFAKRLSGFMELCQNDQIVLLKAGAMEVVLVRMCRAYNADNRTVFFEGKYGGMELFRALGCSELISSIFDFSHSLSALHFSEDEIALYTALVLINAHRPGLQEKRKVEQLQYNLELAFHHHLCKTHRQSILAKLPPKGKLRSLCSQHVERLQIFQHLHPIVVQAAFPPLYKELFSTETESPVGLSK
Sequence of human Retinoic Acid Receptor gamma (RARg), RARG (gene 5916) (P13631 whole entry, looked up, the tested form may be a part): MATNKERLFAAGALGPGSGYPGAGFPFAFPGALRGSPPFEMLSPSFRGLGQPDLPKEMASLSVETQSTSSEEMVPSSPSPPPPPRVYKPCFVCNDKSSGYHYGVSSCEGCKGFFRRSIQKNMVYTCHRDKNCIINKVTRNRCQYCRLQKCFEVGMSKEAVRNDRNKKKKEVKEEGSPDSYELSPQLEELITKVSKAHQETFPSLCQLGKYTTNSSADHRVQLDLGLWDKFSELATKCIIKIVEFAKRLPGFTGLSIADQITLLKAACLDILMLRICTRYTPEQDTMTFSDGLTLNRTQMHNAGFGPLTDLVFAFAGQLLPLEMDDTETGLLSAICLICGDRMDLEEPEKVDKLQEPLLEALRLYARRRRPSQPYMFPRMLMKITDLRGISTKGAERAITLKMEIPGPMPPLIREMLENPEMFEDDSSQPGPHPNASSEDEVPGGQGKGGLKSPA
Sequence of Retinoic acid receptor RXR-alpha (Homo sapiens) (P19793 whole entry, looked up, the tested form may be a part): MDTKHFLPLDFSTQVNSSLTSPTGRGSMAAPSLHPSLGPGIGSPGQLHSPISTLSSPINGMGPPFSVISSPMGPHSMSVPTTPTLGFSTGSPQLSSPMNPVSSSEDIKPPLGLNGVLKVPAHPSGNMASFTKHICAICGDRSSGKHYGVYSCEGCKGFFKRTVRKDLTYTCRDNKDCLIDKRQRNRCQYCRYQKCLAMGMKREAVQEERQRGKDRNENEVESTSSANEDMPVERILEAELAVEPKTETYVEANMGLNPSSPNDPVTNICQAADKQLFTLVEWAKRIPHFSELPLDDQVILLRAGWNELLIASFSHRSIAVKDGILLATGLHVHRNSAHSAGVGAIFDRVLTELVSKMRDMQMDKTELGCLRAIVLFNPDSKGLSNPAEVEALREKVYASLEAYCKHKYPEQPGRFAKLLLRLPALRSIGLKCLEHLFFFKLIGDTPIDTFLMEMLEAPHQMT
Sequence of human Retinoid X Receptor beta (RXRb), RXRB (gene 6257) (P28702 whole entry, looked up, the tested form may be a part): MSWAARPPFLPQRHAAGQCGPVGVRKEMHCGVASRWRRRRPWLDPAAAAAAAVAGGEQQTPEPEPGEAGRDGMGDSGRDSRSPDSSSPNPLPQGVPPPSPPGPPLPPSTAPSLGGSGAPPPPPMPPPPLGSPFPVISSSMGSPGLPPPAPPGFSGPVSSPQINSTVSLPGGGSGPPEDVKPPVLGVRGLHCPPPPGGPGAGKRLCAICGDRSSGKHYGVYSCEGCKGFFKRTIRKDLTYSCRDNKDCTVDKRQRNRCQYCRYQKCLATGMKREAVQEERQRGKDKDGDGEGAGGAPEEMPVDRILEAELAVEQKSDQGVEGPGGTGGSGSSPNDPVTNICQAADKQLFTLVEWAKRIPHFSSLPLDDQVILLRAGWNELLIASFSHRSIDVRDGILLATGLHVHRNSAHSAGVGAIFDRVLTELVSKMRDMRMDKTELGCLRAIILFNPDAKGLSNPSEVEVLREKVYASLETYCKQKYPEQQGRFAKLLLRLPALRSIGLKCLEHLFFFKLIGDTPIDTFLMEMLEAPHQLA

C[As+](C)(C)CC(=O)[O-]
inactive: [1] | [2] | [3] | [4] | [5] | [6] | [7] | [8]

Nc1ccc(N)cc1
active: [1] 11.5 µM and 12.4 µM
inactive: [2] | [9] | [10] | [11] | [12] | [4] | [13] | [14] | [6] | [7] | [8] | [15]

O=C(O)C1(c2ccc3c(c2)OC[C@H](Cc2ccc(-c4ccccc4)cc2)[C@H]3O)CCCC1
active: [1] 8.26 µM | [16] 29.9 µM | [11] 11 µM | [13] 13.2 µM
inactive: [2] | [9] | [12] | [17] | [4] | [5] | [6] | [15] | [18]

CN(C)C(=S)S
inactive: [2] | [9] | [19] | [12] | [13] | [5] | [15]
active: [1] 26.8 µM | [18] 27 µM

O=[N+]([O-])c1ccc(Cl)c([N+](=O)[O-])c1
inactive: [1] | [2] | [3] | [7] | [8]

Clc1ccc(C(Cl)(Cl)Cl)cn1
inactive: [1] | [2] | [3] | [14] | [5] | [8] | [15] | [18]

Clc1cccc(Cl)c1
inactive: [1] | [2] | [9] | [16] | [10] | [20] | [12] | [17] | [13] | [8] | [18]

[F][Sn]([c]1ccccc1)([c]1ccccc1)[c]1ccccc1
active: [2] 0.335 µM | [3] 0.316 µM | [14] 0.0401 µM | [15] 0.00404 µM | [18] 0.00128 µM
inactive: [1] | [5]

O=C(CBr)c1ccc(O)cc1
inactive: [2] | [3] | [17] | [14] | [5] | [8]
active: [1] 41.5 µM
